Measurements from PubChem BioAssay (Tox21).
A number with no mark means an inactive call. Calls follow the shape of the full dose curve.

target: Muscarinic acetylcholine receptor M1 (Homo sapiens) (UniProt P11229); assay: Cholinergic receptor muscarinic 1 (CHRM1) small molecule agonists, cell-based qHTS assay (AID 1963589); details: CHRM1-CHO cells, agonist mode, calcium flux fluorescence; series mostly up to 76.8 µM; activation: at the top concentration; also: nearly all actives have a fitted effect of over 35% in size
Sequence (P11229 whole entry, looked up): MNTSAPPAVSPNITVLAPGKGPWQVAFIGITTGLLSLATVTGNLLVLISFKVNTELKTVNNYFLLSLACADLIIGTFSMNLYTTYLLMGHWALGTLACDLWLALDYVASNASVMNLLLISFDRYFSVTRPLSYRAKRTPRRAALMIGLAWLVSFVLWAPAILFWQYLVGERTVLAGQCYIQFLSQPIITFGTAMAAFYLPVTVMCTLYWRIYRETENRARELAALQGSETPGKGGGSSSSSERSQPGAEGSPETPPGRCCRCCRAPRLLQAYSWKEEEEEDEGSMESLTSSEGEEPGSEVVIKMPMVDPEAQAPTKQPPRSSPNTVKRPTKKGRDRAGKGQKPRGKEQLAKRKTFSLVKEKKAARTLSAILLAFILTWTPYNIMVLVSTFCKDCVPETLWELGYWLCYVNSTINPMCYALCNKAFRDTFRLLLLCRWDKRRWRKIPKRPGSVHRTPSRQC
Source text: National Center for Advancing Translational Sciences [NCATS]
Division of Preclinical Innovation [DPI]
U.S. Environmental Protection Agency [EPA]
National Institutes of Environmental Health Sciences [NIEHS]
National Toxicology Program [NTP]
U.S. Food and Drug Administration [FDA]
The CHRM1 is a muscarinic receptor. This receptor plays a crucial role in learning and memory processes and has long been identified as a promising therapeutic target for the improvement of cognitive decline in Alzheimer's disease (AD). The CHRM1-CHO cell line stably expressing human muscarinic acetylcholine receptor M1 (CHRM1) can be used for screening agonists and antagonists of interactions between CHRM1 and its ligands. The CHRM1-CHO Calcium Flux Assay is a homogeneous fluorescence-based assay for detecting the intracellular calcium level using FDSS kinetic plate reader system.
CHRM1-CHO cells were dispensed at 1000 cells/3uL/well in 1536-well black-clear bottom plates using a Multidrop Dispenser. After the assay plates were incubated at a 37 C/5% CO2 incubator for 18 h, 3 uL of Dye Loading Buffer was transferred to the assay plate by a Flying Reagent Dispenser. The assay plates were incubated at 37 C for 1h. For agonist mode, 23 nL of compounds dissolved in DMSO, positive controls or DMSO only was transferred to the assay plate by a pin tool. […] Each test compound was measured at 15 concentrations in three independent runs.
% is scaled to controls: 0 for no effect and ±100 for the full control effect.

| Compound | activation |
| --- | --- |
| CC/C=C\CCCCO | 0.232% |
| C=CC(=O)OCC(Br)CBr (stereo not given) | -0.563% |
| CC(C)Nc1cccnc1N1CCN(C(=O)c2cc3cc(NS(C)(=O)=O)ccc3[nH]2)CC1 | 14.3% [at 35.3 µM] |
| CCOC(=O)COC(=O)c1ccccc1C(=O)OCC | -0.806% |
| CC(C)(O)CCc1ccccc1 | -0.843% |
| COC(=O)N/N=C/c1c[n+]([O-])c2ccccc2[n+]1[O-] | 0% [at 35.3 µM] |
| CC1=NC(C)OC1C (stereo not given) | -0.238% |
| O=C(O)c1ccc2cc(O)ccc2c1 | -0.429% |
| OCCN1CN(CCO)CN(CCO)C1 | -0.789% |
| Clc1cc(Cl)c(-c2c(Cl)c(Cl)cc(Cl)c2Cl)cc1Cl | -0.624% [at 35.3 µM] |
| CCCC(C(=O)OCCN(CC)CC)(c1ccccc1)c1ccccc1 | -0.271% [at 35.3 µM] |
| c1ccc(CC2=NCCN2)cc1 | -0.295% [at 35.3 µM] |
| C/C=C(\C)C#N | -0.341% |
| CCC(C)(C)C(=O)O | 8.79% |
| C=COCC(C)C | -0.265% |
| COc1ccc(C(C)=O)cc1 | -0.157% |
| CC(CN1CC(=O)NC(=O)C1)N1CC(=O)NC(=O)C1 (stereo not given) | -0.145% |
| CCCCCCCCCCCCC | 0.363% |
| O=C(CCC1CCN(Cc2ccccc2)CC1)c1ccc2c(c1)NCCCC2 | -0.121% [at 35.3 µM] |
| CN1Cc2cc(C(=O)N3CCC(C4CCNCC4)CC3)ccc2N[C@@H](CC(=O)O)C1=O | -0.282% [at 35.3 µM] |

| Compound | activation |
| --- | --- |
| Nc1ccc(C(=O)N2CC3CC(CN(Cc4ccccc4)C3)C2)cc1 | -0.527% [at 35.3 µM] |
| Cc1cccc(C)n1 | -0.0748% |
| Cc1c(C2(c3cc(Br)c(O)c(Br)c3C)OS(=O)(=O)c3ccccc32)cc(Br)c(O)c1Br | -0.206% |
| CN1CCC(=C2c3ccccc3CCc3sccc32)CC1 | -0.19% [at 35.3 µM] |
| CCCC[P+](C)(CCCC)CCCC | 5.45% |
| CC1=C(C)C(=O)C(CCCCC#CCCCC#CCO)=C(C)C1=O | -0.0241% [at 35.3 µM] |
| CC(C)C[C@H](NC(=O)OCC1c2ccccc2-c2ccccc21)C(=O)O | -0.0917% |
| COc1ccc2c(c1)C(=O)N(CCc1ccc(S(=O)(=O)NC(=O)NC3CCCCC3)cc1)C(=O)C2(C)C | 0.307% [at 35.3 µM] |
| CC(C)(C)OC(=O)N1C[C@@H](F)C[C@H]1C(=O)O | 0.79% |
| CC(C)CCCCCCOC(=O)c1ccc(C(=O)OCCCCCCC(C)C)c(C(=O)OCCCCCCC(C)C)c1 | -0.815% |
| Nc1cc(C(=O)O)ccc1Cl | 0.0321% |
| CCN1CN(CC)CN(CC)C1 | -0.387% |
| CCCCCCCCCCCCCCBr | -0.0159% |
| NC(=O)COCCN1CCN(C(c2ccccc2)c2ccc(Cl)cc2)CC1 (stereo not given) | -0.836% [at 35.3 µM] |
| O=C(OOC(=O)c1ccccc1)c1ccccc1 | -0.0598% [at 35.3 µM] |
| C=C(C)C(=O)OCCCC | -0.0167% |
| O=C(O)c1cc(N=Nc2ccc([N+](=O)[O-])cc2)ccc1O | 1.18% |
| CC(=O)Oc1cc(C(C)C)c(OCCN(C)C)cc1C | -0.687% [at 35.3 µM] |
| O=C(O)c1cccc(C(=O)O)n1 | 0.0253% |
| On1nnc2ccccc21 | -0.778% |
